The nature of experiment [1]: qHTS for Inhibitors of Plasmodium falciparum (DD2) proliferation (AID 504314).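 Also: parasite DNA measured by SYBR Green fluorescence after red cell lysis; plate controls were DMSO vehicle for no effect and artemisinin wells for full effect.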 A digest of the protocol:
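Infected RBCs, 0.3% parasitemia, 2.5% Hct; compound 72 h, 37C/5% CO2; lyse + SYBR Green I, RT overnight, dark; read ex485/em535; normalize to DMSO and artemisinin 0.29 uM.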

Experiment [2] is described as follows: qHTS for Inhibitors of Plasmodium falciparum (GB4) proliferation (AID 504315).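 Also: 0% = DMSO vehicle and -100% = 0.29 µM artemisinin control; nearly all actives have a fitted effect of over 50% in size.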 A digest of the protocol:
(§1)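 Erythrocytes infected with P. falciparum line (0.3% parasitemia, 2.5% hematocrit final) incubated with compounds 72 h at 37 °C, 5% CO2; SYBR Green lysis buffer added, fluorescence read next day. Normalized to 0.29 uM artemisinin and DMSO.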

Experiment [3] can be described thus: qHTS for Inhibitors of Plasmodium falciparum (7G8) proliferation (AID 504316).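 Also: 0% = DMSO vehicle and -100% = 0.29 µM artemisinin full kill; nearly all actives have a fitted effect of over 65% in size.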 A digest of the protocol: as §1
Experiment [4] is described as follows: qHTS for Inhibitors of Plasmodium falciparum (HB3) proliferation (AID 504318).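 Also: 0% = DMSO vehicle and -100% = artemisinin control; nearly all actives have a fitted effect of over 60% in size.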 A digest of the protocol:
as §1

Experiment [5] can be described thus: qHTS for Inhibitors of Plasmodium falciparum (CP250) proliferation (AID 504320).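 Also: plate controls were DMSO vehicle for no effect and 0.29 µM artemisinin control for full effect.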 The method, boiled down: as §1
Experiment [6] concerns the target Rap guanine nucleotide exchange factor 3 (Homo sapiens) (UniProt O95398). The experiment can be described thus: Confirmatory qHTS for antagonist of cAMP-regulated guanine nucleotide exchange factor 3 (EPAC1) (AID 1645880). Also: nearly all actives have a fitted effect of over 55% in size. Also: potency is read from the fitted curve at half-maximal effect.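 As to activity, negative = inhibition: plate controls were DMSO only for no effect and full effect of the ATA control for full effect.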 The following applies: EPAC1 Rap1B-BODIPY-GDP exchange, fluorescence; activity, negative = inhibition: at 115 µM (top of the series). The method, boiled down: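 Nucleotide exchange uses 100 nM EPAC1, 250 nM RAP1B-BODIPY-GDP and 50 uM GDP, with compounds in a concentration-titration series. After 5 min at room temperature, fluorescence (480 nm ex/540 nm em) is read every 5 min for 30 min. Data are normalized to control ATA and DMSO.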

For experiment [7] the target is unchanged. The experiment can be described thus: Confirmatory qHTS for agonist of cAMP-regulated guanine nucleotide exchange factor 3 (EPAC1) (AID 1645881). Also: nearly all actives have a fitted effect of over 75% in size. Also: potency is read from the fitted curve at half-maximal effect.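 As to activation: EPAC1 catalysed release of BODIPY-GDP from Rap1B seen as fluorescence loss; 100% = effect of cAMP agonist control.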
Experiment [8] addresses Rap guanine nucleotide exchange factor 4 (Homo sapiens) (UniProt Q8WZA2). The experiment can be described thus: Confirmatory qHTS for agonist of cAMP-regulated guanine nucleotide exchange factor 4 (EPAC2) (AID 1645884).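 Also: nucleotide exchange releases bodipy-GDP from Rap1 and this lowers its fluorescence; nearly all actives have a fitted effect of over 65% in size.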 Also: potency is read from the fitted curve at half-maximal effect.
Experiment [9] has the same target. The experiment can be described thus: Confirmatory qHTS for antagonist of cAMP-regulated guanine nucleotide exchange factor 4 (EPAC2) (AID 1645885). Also: nearly all actives have a fitted effect of over 25% in size. Also: potency is read from the fitted curve at half-maximal effect.
The target of experiment [10] is Rap guanine nucleotide exchange factor 3 (Homo sapiens) (UniProt O95398). The experiment can be described thus: Counterscreen qHTS for antagonist of cAMP-regulated guanine nucleotide exchange factor 3 (EPAC1) (AID 1645888).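 Also: fluorescence loss as bound BODIPY-GDP is released from Rap1B; % of control where 0% means no effect.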 The method, boiled down: (§2)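 Rap1B-BODIPY-GDP 250 nM + GDP 50 uM; cpds 7-pt, final 9.74 nM–152 uM (activator mode) or from 7.32 nM upwards (inhibitor mode); RT; FI 480/540 nm at 5 and 30 min, then ± cAMP, reread.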
Chain of Rap guanine nucleotide exchange factor 3 (Homo sapiens) (O95398 whole entry, looked up): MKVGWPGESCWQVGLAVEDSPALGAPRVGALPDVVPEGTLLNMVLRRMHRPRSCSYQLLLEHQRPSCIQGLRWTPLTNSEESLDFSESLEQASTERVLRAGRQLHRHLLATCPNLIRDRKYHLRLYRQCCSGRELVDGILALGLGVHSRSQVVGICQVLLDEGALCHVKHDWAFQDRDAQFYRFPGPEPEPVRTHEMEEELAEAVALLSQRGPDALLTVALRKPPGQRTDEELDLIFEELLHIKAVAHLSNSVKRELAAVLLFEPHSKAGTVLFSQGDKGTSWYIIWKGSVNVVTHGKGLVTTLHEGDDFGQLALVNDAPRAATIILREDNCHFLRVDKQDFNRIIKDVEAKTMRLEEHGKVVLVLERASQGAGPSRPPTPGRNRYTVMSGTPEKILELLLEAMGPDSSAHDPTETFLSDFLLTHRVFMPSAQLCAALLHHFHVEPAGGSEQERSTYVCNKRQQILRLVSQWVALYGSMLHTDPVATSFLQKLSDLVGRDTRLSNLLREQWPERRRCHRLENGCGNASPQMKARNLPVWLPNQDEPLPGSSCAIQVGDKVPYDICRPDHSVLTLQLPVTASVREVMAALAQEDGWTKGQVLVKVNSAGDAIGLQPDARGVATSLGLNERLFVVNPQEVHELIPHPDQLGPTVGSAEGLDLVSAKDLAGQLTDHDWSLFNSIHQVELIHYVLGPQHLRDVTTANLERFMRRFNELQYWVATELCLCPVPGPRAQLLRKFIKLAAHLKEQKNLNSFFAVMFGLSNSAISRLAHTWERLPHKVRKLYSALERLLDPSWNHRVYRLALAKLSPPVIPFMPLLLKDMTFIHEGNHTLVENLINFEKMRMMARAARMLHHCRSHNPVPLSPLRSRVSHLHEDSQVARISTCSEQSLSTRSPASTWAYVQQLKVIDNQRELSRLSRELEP

In experiment [11] the target is DNA polymerase iota (Homo sapiens) (UniProt Q9UNA4). The experiment can be described thus: qHTS for Inhibitors of Polymerase Iota: Confirmatory Assay for Cherry-picked Compounds (AID 720496). Also: potency is read from the fitted curve at half-maximal effect. The following applies: Pol iota primer extension, TAMRA/BHQ fluorescence. The method, boiled down: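 Step 1: 10 nM Pol iota with compound, 15 min, room temperature. Step 2: 50 nM final quenched DNA substrate added. Step 3: fluorescence (ex 525, em 598 nm) read at 0 and after 10 min.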
Chain of DNA polymerase iota (Homo sapiens) (Q9UNA4 whole entry, looked up): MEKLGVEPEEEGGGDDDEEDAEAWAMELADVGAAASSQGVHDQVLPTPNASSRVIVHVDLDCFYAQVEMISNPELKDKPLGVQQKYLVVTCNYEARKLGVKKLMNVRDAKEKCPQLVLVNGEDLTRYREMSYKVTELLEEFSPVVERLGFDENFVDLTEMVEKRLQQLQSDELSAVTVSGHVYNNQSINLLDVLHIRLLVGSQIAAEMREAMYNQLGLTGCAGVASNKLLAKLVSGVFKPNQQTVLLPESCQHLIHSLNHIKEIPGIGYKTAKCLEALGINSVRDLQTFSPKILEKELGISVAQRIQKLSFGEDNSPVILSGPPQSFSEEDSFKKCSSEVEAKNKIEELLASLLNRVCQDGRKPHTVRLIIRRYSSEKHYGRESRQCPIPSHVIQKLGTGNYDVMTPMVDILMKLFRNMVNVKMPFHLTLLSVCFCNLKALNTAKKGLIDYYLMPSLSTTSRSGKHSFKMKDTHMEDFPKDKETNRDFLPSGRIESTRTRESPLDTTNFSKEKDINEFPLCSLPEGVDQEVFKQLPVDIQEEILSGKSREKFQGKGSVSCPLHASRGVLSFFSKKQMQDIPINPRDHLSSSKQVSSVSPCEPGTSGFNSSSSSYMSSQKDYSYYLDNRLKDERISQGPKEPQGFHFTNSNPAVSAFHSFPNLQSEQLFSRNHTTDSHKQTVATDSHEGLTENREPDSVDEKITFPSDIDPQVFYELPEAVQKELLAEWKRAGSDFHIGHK

Experiment [12] addresses Rap guanine nucleotide exchange factor 3 (Homo sapiens) (UniProt O95398). The experiment can be described thus: Counterscreen qHTS for agonist of cAMP-regulated guanine nucleotide exchange factor 3 (EPAC1) (AID 1645889). Also: nearly all actives have a fitted effect of over 40% in size. Also: potency is read from the fitted curve at half-maximal effect. As to activation: % of control where 0% means no effect. A digest of the protocol:
as §2

In experiment [13] the target is Tumor susceptibility gene 101 protein (Homo sapiens) (UniProt Q99816). The experiment can be described thus: qHTS Assay for Iinhibitors of HIV-1 Budding by Blocking the Interaction of PTAP/TSG101: Hit Validation (AID 651600). Also: nearly all actives have a fitted effect of over 70% in size. Also: potency is read from the fitted curve at half-maximal effect. A digest of the protocol:
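Displacement of a FITC-labeled PTAP-motif peptide (50 nM) from the Tsg101 binding domain (10 uM) was monitored by fluorescence polarization after a 20 min room-temperature incubation.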

Experiment [14] concerns the target Tyrosyl-DNA phosphodiesterase 1 (Homo sapiens) (UniProt Q9NUW8). The experiment can be described thus: Confirmation Assay for Inhibitors of Tyrosyl-DNA Phosphodiesterase (TDP1) (AID 489007). Also: potency is read from the fitted curve at half-maximal effect; nearly all actives have a fitted effect of over 40% in size. The following applies: recombinant human TDP1 enzymatic activity, dose-response. A digest of the protocol: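 Recombinant E. coli-expressed Tdp1 (1 nM final) was preincubated with compounds 15 min at room temperature, then reacted 5 min with 15 nM 5'-biotin/3'-phosphotyrosine-FITC DNA substrate; cleavage read as loss of AlphaScreen signal (10 ug/ml beads, 10 min).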

Experiment [15] is described as follows: qHTS for Inhibitors of the vitamin D receptor (VDR): Hit Validation using a Texas Red Assay (AID 602201). Also: % is scaled to controls: 0 for no effect and ±100 for the full control effect. A digest of the protocol:
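After a 2-hour room-temperature incubation, polarization of Texas-Red emission was read (Ex 595 nm/Em 615 nm). Final mix contained 7 nM Texas Red, 1.5 uM VDR-LBD and LG19078.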

A short description of experiment [16]: AP1 Signaling Pathway (AID 357; active = well fitted curve in either direction with a large enough effect, not every such curve was filed as active;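 also: ME-180 reporter cells stimulated with EGF at its EC50 level; % is scaled to controls: 0 for no effect and ±100 for the full control effect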). The conditions noted are these: ME-180 AP-1-bla reporter, EGF-induced, beta-lactamase ratio, 5 h; at 7.69 µM (top of the series) unless noted. The method, boiled down: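 In this screen, ME-180 cells in Opti-MEM with 0.5% dialyzed FBS received EC50 EGF and compound titrations for 5 h. AP-1 reporter beta-lactamase was detected via CCF4 ratio, giving AC50 for positive and negative modulators.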

Experiment [17] can be described thus: NFAT Signaling Pathway (AID 444; active = well fitted curve in either direction with a large enough effect, not every such curve was filed as active;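 also: carbachol stimulus at about its EC50 of 1 µM final; % is scaled to controls: 0 for no effect and ±100 for the full control effect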). The conditions noted are these: Jurkat NFAT-bla M1, carbachol, beta-lactamase ratio, 5 h; at 7.69 µM (top of the series) unless noted. A digest of the protocol: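 Read-out: CCF4 FRET ratio (460 nm/530 nm) after 1 h RT dye loading, used for %activity and AC50 from titration series. Cells: Jurkat NFAT-β-lactamase/M1 line, treated with compound plus 1 uM carbachol for 5 h, 37 °C.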

A short description of experiment [18]: Stat Signaling Pathway (AID 446; active = well fitted curve in either direction with a large enough effect, not every such curve was filed as active;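 also: ME-180 cervical cancer cells given 40 pM IL-6 alongside compound; SIE-controlled beta-lactamase reporter measured as 460/530 nm FRET emission ratio; % is scaled to controls: 0 for no effect and ±100 for the full control effect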). A digest of the protocol: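 Reporter line: ME-180 cervical carcinoma, SIE-beta-lactamase. Treatment: compound with 40 pM IL-6, 5 hrs, 37 C, in low-serum OPTI-MEM with 10 mM HEPES pH 7.3. Detection: 460/530 nm fluorescence.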
Experiment [19] addresses Glucocorticoid receptor (Homo sapiens) (UniProt P04150). The experiment can be described thus: GR-GFP Redistribution (AID 450;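 active = compounds whose dose series gives a full or clear partial fitted curve of increased nuclear translocation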; also: potency is read from the fitted curve at half-maximal effect). The conditions noted are these: U2OS GR-GFP nuclear translocation, laser cytometry, 2 h.

A number with no mark means an inactive call. Results filed as inconclusive are left out. This is one part of the list. The source made the active and inactive calls. Unless noted, calls follow the shape of the dose curve; as a rule, active = well fitted curve in the direction sought with a large enough effect; inconclusive = small, poorly fitted or top-dose-only effect, or another doubt; inactive = no such curve, though single readings can be large; an effect the other way counts as inactive or inconclusive.

Chain of Tumor susceptibility gene 101 protein (Homo sapiens) (Q99816 whole entry, looked up, the tested form may be a part): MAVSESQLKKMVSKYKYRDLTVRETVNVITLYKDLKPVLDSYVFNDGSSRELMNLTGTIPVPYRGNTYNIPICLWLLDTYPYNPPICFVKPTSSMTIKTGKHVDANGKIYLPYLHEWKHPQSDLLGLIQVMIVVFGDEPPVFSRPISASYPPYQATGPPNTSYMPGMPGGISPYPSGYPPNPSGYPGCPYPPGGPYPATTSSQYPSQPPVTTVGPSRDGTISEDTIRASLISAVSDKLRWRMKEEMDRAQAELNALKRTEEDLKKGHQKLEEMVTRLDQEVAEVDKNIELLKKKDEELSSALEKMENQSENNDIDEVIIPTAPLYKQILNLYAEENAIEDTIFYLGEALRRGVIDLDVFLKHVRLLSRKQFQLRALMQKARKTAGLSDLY
Chain of Rap guanine nucleotide exchange factor 4 (Homo sapiens) (Q8WZA2 whole entry, looked up): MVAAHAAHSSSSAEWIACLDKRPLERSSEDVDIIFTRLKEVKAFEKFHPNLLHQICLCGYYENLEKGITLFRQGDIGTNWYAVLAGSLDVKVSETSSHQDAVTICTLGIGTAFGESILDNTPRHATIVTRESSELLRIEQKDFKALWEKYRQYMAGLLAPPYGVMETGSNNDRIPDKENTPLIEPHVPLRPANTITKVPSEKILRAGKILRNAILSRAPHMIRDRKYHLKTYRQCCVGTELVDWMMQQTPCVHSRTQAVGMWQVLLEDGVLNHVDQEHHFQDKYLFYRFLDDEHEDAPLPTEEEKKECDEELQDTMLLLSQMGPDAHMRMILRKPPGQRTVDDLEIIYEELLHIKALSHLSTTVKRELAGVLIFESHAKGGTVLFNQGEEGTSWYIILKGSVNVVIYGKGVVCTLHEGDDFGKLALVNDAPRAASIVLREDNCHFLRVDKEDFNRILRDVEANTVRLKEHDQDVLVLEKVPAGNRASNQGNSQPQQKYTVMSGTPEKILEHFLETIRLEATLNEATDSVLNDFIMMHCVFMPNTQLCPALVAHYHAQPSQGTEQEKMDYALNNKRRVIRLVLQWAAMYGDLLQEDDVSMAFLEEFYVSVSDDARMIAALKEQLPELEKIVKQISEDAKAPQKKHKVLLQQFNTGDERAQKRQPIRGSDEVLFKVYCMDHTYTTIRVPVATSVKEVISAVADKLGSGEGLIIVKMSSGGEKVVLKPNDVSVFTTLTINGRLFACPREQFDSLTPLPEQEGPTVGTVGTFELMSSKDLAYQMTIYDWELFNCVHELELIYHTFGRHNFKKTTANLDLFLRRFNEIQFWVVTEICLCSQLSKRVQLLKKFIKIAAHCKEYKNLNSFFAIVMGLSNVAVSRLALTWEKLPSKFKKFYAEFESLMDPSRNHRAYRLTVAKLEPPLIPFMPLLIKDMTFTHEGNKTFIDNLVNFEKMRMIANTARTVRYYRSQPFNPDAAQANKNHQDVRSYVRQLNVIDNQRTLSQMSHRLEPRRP
Chain of Tyrosyl-DNA phosphodiesterase 1 (Homo sapiens) (Q9NUW8 whole entry, looked up): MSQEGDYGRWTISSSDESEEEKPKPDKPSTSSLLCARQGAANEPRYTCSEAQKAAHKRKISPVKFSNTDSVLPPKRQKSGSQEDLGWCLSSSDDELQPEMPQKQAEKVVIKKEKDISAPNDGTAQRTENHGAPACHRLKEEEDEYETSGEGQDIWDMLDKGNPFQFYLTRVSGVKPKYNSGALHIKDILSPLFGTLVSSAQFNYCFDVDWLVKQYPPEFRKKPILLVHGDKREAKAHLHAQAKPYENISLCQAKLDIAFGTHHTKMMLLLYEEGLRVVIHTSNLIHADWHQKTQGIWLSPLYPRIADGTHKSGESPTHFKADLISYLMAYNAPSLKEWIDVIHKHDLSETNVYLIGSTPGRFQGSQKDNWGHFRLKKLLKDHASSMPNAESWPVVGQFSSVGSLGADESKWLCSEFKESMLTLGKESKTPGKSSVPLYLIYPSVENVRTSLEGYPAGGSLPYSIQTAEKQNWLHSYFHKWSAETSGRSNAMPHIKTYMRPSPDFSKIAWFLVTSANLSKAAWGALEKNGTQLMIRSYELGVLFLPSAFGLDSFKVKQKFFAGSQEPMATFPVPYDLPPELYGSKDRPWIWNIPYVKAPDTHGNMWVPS
Chain of Glucocorticoid receptor (Homo sapiens) (P04150 whole entry, looked up): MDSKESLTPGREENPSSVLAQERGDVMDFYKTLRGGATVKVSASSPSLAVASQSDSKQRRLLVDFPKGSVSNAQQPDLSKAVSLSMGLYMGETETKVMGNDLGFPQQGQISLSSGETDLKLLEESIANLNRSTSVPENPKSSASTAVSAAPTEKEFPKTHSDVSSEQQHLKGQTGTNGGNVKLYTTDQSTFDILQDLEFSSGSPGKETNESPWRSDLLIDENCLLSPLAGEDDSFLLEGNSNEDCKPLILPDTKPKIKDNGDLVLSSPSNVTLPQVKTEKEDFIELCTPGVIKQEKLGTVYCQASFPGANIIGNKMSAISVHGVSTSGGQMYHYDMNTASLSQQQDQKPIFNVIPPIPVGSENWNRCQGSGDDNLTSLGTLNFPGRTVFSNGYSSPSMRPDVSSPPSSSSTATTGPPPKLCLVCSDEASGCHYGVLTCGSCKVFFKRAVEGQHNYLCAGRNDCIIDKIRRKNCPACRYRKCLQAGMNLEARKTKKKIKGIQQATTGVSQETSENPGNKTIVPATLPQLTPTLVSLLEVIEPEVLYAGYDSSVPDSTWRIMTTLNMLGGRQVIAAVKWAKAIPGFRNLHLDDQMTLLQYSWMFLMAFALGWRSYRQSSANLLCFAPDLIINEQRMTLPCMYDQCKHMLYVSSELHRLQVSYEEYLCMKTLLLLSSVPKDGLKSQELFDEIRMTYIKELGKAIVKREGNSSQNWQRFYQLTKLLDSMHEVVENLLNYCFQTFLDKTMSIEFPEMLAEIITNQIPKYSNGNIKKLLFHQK

In the case of `COC(=O)C1=C(C(=O)OC)[C@@H]2N(Cc3ccccc3)c3ccccc3[C@@]23C[C@@H](C(=O)OC)N=C3N1`, the compound was called inactive in experiment [1], in [2], in [3], in experiment [4] and in [5]. For the same compound, the Potency entry in experiment [6], in experiment [7] and in experiment [9] was “inactive” throughout. Besides, the activation in experiment [8] was 0% [at 17.1 µM, percent relative to cAMP agonist control]. For the same compound, the activity change, negative = inhibition in [10] was 17% [at 30.8 µM].

Take `COC(=O)c1ccc(COc2ccc(/C=C/C(=O)c3ccc(OC)c(CSCC(=O)O)c3)cc2OC)cc1`: the Potency is 75.2 µM (active) in experiment [11] and 37.9 µM (active) in experiment [6]. For the same compound, the Potency entry in [7], in experiment [8], in experiment [9], in experiment [10] and in [12] was “inactive” in each case.

`CSC1=NSC2=NC(=O)/C(=C/c3coc4ccccc4c3=O)C(=N)N12`: the Potency is 18.3 µM (active) in experiment [13], 89.1 µM (active) in [7], 100 µM (active) in [8] and 39.8 µM (active) in experiment [12]. Also, the Potency result in [6], in experiment [9] and in [10] was “inactive” each time.

Take `O=C(N/N=C/c1ccccc1Cl)c1[nH]c2ccc(Br)cc2c1-c1ccccc1`: the Potency entry in experiment [13], in experiment [6], in experiment [7], in experiment [9] and in experiment [10] was “inactive” each time. The Potency in experiment [8] was 126 µM (active).

With `COc1ccc(S(=O)(=O)/N=C2\C=C(NS(=O)(=O)c3ccccc3)C(=O)c3ccccc32)cc1`, the Potency in experiment [11] was 67 µM (active); in experiment [6], 8.49 µM (active); in experiment [7], 50.1 µM (active); in experiment [8], 100 µM (active); in experiment [9], 10.7 µM (active). Moreover, the Potency result in [10] and in experiment [12] was “inactive” throughout.

`Cc1ccc(-c2cn3nc(-c4ccccc4)c(-c4ccccc4)nc3n2)cc1`: the Potency in [13] is 25.9 µM (active). For the same compound, the Potency result in [6], in experiment [7], in [8], in experiment [9], in experiment [10] and in experiment [12] was “inactive” in each case.

As to `O=C1c2cccc3c(O)ccc(c23)C(=O)N1c1ccc(Cl)cc1`, the Potency is 4.11 µM (active) in experiment [13]; 112 µM (active) in experiment [7]; 112 µM (active) in experiment [8]; 84.9 µM (active) in [9]; 39.8 µM (active) in [12]. The Potency entry in experiment [6] and in [10] was “inactive” each time.

On to `Cc1cc(NS(=O)(=O)c2ccc(NC(=O)COc3c(C)cc(Br)cc3C)cc2)no1`, for which the Potency result in experiment [13], in experiment [6], in experiment [7], in experiment [8], in experiment [9] and in experiment [10] was “inactive” each time. In addition, in experiment [12], the Potency result was “inactive”.

As to `NC1=CC(=O)C(=O)c2cccnc21`, the Potency is 42.3 µM (active) in experiment [11] and 10 µM (active) in experiment [6]. Besides, the Potency entry in experiment [7] and in experiment [9] was “inactive” in each case. Moreover, the activation in experiment [8] was 3.71% [at 17.1 µM, percent relative to cAMP agonist control]; in experiment [12], 11.2% [at 30.8 µM]. The activity change, negative = inhibition in experiment [10] was -7.69% [at 30.8 µM].

Consider `Fc1ccc(N2N=C(c3cccs3)CC2c2ccccc2)cc1` (configuration not stated), for which the Potency in [14] was 28.2 µM (active). Besides, the Potency result in [6], in experiment [7], in experiment [8], in experiment [9] and in experiment [10] was “inactive” each time.

As to `Cc1cc2nc3c(=O)n(C4CCCCC4)c(=O)[nH]c3nc2cc1N`, the Potency in experiment [13] was 0.651 µM (active); in experiment [7], 56.2 µM (active); in experiment [8], 56.2 µM (active); in experiment [12], 25.1 µM (active). The Potency result in experiment [6], in experiment [9] and in experiment [10] was “inactive” throughout.

On to `Cc1ccc(C(=O)/C=C/c2cc(Br)cc(Br)c2O)o1`, for which the Potency entry in [15], in experiment [7], in [8], in [9], in experiment [10] and in [12] was “inactive” throughout. Further, the Potency in [6] is 26.9 µM (active).

Consider `COc1ccc2nc3ccccc3[n+]([O-])c2c1`, for which the results for the Potency in experiment [13] and in experiment [7] were 18.3 µM (active) and 79.4 µM (active), respectively. Also, the Potency entry in experiment [6] and in experiment [9] was “inactive” in each case. Moreover, the activation in [8] is 14% [at 17.1 µM, percent relative to cAMP agonist control]. In experiment [10], the activity change, negative = inhibition was 32.7% [at 30.8 µM].

Regarding `COCCn1c(N)c(C(=O)NCC2CCCO2)c2nc3ccccc3nc21` (configuration not stated), the activity change, negative = inhibition in experiment [16] is -8.13% [at 17.2 µM]; in experiment [17], 8.7% [at 17.2 µM]. The compound was classed as inactive in experiment [18]. Besides, the Potency in experiment [19] was over 20.6 µM. The Potency entry in experiment [6], in [7], in experiment [8], in experiment [9] and in experiment [10] was “inactive” each time.

Turning to `c1ccc(-c2cn3nc(-c4ccccc4)c(-c4ccccc4)nc3n2)cc1`, the Potency result in [13], in experiment [6], in experiment [7] and in [9] was “inactive” in each case. The activation is 8.73% [at 17.1 µM, percent relative to cAMP agonist control] in [8] and 16.7% [at 30.8 µM] in [12]. Moreover, the activity change, negative = inhibition in experiment [10] was 14.3% [at 30.8 µM].

In the case of `COc1ccc(N=Nc2nc3cc(Br)c(Br)cc3n2C)c(OC)c1`, the Potency entry in experiment [13], in experiment [6], in experiment [7] and in experiment [9] was “inactive” in each case. Also, the activation in experiment [8] was 3.19% [at 17.1 µM, percent relative to cAMP agonist control]. In addition, the activity change, negative = inhibition in experiment [10] is 88.5% [at 30.8 µM]. Further, the Potency in experiment [12] is 12.6 µM (active).

With `N#C/C(=C\c1ccccn1)c1nc2ccccc2s1`, the Potency result in [13], in experiment [7], in experiment [8], in experiment [9] and in [10] was “inactive” throughout. Besides, the Potency in experiment [6] is 19 µM (active).

As to `Cc1[nH]n(-c2ncc(-c3ccccc3)s2)c(=O)c1C(c1ccc(Cl)cc1)C(C#N)C#N` (configuration not stated), the Potency result in [15], in [7] and in experiment [9] was “inactive” throughout. The Potency in experiment [6] was 22.4 µM (active). In addition, the activation was -0.2% [at 17.1 µM, percent relative to cAMP agonist control] in experiment [8] and 13% [at 30.8 µM] in experiment [12]. In addition, the activity change, negative = inhibition in [10] is -10.4% [at 30.8 µM].

(Values after PubChem BioAssay (NCATS).)
